Screening data (PubChem BioAssay)
PP1 inh: blocks human PP1-alpha phosphatase, a PP5 counter-screen; P62136; purified PP1alpha, OMFP fluorescence; inhibition, % at 6.7 µM; 320,000 tested, 0.9% active;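 active = inhibition above the mean inhibition of all tested compounds plus 3 SD, computed separately for each screening campaign, cut at about 15% in these data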
IDE inh: cellular human IDE inhibition; P14735; HEK cells, FAbetaB cleavage, fluorescence polarization; inhibition, % at 5.59 µM; 320,000 tested, 0.41% active; AID 434962;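 active = percent inhibition above the average of all tested compounds plus 3 SD, set per screening campaign, cut at about 16% in these data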;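 also: IDE supplied by intact live HEK cells; FP after avidin binding of uncleaved biotin substrate so inhibition keeps polarization high; 0% = DMSO wells and 100% = 60 µM reference IDE inhibitor Ii1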
Exocytosis inh: blocks lytic granule exocytosis. 360,000 tested, 0.66% active. TALL-104 LAMP-1 surface exposure, flow cytometry; cells stimulated with thapsigargin and PMA. inhibition, % at 10 µM;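 active = inhibition above about 55%, limit read from the data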
IDE act: boosts human insulin-degrading enzyme activity in HEK cells; P14735; FAbeta-B cleavage, fluorescence polarization; 0% vehicle, 100% cell-free pure enzyme wells; activation, % at 5.96 µM; 340,000 tested, 0.073% active; AID 493087;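 active = activation above the mean of all tested compounds plus 3 SD, set per screening campaign, cut at about 17% in these data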
PP5 inh: inhibitors of human protein phosphatase 5 (PP5); 320,000 tested, 0.18% active; inhibition, % at 6.7 µM; purified PP5c, OMFP substrate fluorescence; AID 1987;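 active = inhibition above the campaign's mean inhibition across all tested compounds plus 3 SD, cut at about 9.5% in these data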;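 also: 0% = DMSO only and 100% = 100 µM cantharidin control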
Target sequence (P53041 whole entry, looked up): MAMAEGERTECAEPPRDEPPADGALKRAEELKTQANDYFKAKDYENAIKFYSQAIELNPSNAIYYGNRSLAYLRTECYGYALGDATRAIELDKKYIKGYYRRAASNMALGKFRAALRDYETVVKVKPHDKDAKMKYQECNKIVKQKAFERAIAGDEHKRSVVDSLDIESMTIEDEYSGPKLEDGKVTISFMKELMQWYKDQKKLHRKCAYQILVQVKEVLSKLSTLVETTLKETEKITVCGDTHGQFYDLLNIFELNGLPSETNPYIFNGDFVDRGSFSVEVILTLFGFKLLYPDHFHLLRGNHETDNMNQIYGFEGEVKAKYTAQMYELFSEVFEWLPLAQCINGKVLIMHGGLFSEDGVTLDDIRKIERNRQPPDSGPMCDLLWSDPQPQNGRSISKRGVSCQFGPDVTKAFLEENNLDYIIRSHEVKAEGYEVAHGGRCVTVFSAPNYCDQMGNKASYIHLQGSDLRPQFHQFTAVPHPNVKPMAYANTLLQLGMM
SKKanGAS inh: blocks kanamycin growth of S. pyogenes SKKanGAS strain | AID 1662 | BacTiter-Glo, 6 h | inhibition, % at 7.5 µM | 300,000 tested, 1.3% active;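 active = mean replicate score, as percent of positive control median, at least 50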;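 also: strain carries kanamycin resistance gene driven by streptokinase promoter and grows in 40 µg/ml kanamycin; loss of luminescence reflects streptokinase promoter inhibition or plain growth inhibition; 0% = median of DMSO wells and 100% = positive control at its reference dose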
Exocytosis CP01: blocks lytic granule exocytosis. 1,500 tested, 11% active. inhibition, % at 10 µM. shares compounds with Exocytosis inh. TALL-104 cells, LAMP-1 externalization, flow cytometry; stimulated with PMA plus thapsigargin. AID 651954; in the data active = inhibition above about 60%;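 also: 0% = stimulated vehicle wells and 100% = unstimulated wells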
* marks the source's active call; other numbers are inactive results; ? = inconclusive; . = not tested or not shown. Compounds with a hit are over-represented: about 2.8% of the library has one in this group of screens.

SMILES	PP1 inh	IDE inh	Exocytosis inh	IDE act	PP5 inh	SKKanGAS inh	Exocytosis CP01
Cc1ccc(SCc2nc3ccccc3n2CC(=O)Nc2ccccc2)cc1	1	-6	-1	-4	4	1	.
COc1ccccc1Nc1c2ccccc2nc2ccccc12	2	0	82*	0	2	-2	38
O=C(NCC(=O)N1CCN(C(c2ccccc2)c2ccccc2)CC1)c1ccccc1Br	.	.	-2	.	.	.	.
NS(=O)(=O)c1ccc(NC(=O)CSc2nnc3n2CCCCC3)cc1	.	4	-3	0	.	.	.
O=C(Nc1ccc(S(=O)(=O)Nc2cnc3ccccc3n2)cc1)c1ccc(Cl)cc1Cl	-2	9	8	.	2	15	.
Cc1[nH]c2ccccc2c1C(=O)C(=O)NC1CC(=O)N(c2ccc(F)cc2)C1 (stereo not given)	-8	7	-3	3	-2	-18	.
Oc1cc(OCc2ccccc2)ccc1-c1[nH]ncc1-c1ccccc1	4	1	100*	23*	5	73*	16
CC(NCc1cc(Br)ccc1OCC(N)=O)C12CC3CC(CC(C3)C1)C2 (stereo not given)	1	-1	59*	-4	-2	-1	-4
NC(=O)C1(N2CCCCC2)CCN(Cc2ccccc2Cl)CC1	1	4	-1	-3	1	-4	.
CCOc1ccc(NC(=O)c2ccc(F)cc2F)cc1	7	0	62*	-3	0	12	-13
O=C(c1ccc(F)cc1F)N1CCCN(c2nc(-c3ccccc3)ns2)CC1	-1	9	4	.	2	-2	.
CCn1c(=O)c(C(=O)Nc2ccccc2C)c(O)c2ccccc21	1	9	-2	6	1	-3	.
CCN(CC(=O)NCc1cccs1)C(=O)c1cccc(S(=O)(=O)N2CCc3ccccc32)c1	5	6	65*	-3	0	3	-13
Clc1ccc(-c2noc3c2-c2nc(Cc4cccc5ccccc45)sc2CC3)cc1	3	0	74*	0	3	3	-13
O=C(Nc1nc(-c2ccccc2)cs1)c1ccc2c(=O)n3c(nc2c1)CCCCC3	7	2	97*	-6	3	?	68*
COc1ccc(/C=C(/C(=O)c2cccs2)N2C=CC=CC2=C(C#N)C#N)cc1	.	.	44	-1	.	-7	.
Cc1ccc(-c2nnn(CC(=O)N(Cc3ccco3)C(C(=O)NC3CCCC3)c3cccs3)n2)o1 (stereo not given)	1	-3	66*	3	-1	4	-4
COc1ccc(NC(=O)C(c2cc3ccccc3o2)n2c(=O)c(-c3cc4ccccc4[nH]3)nc3ccccc32)cc1 (stereo not given)	.	.	2	.	.	.	.
COc1ccc2sc(N(CCCN(C)C)C(=O)c3ccc(S(=O)(=O)N4CCc5ccccc5C4)cc3)nc2c1	7	1	76*	14	1	20	84*
COc1ccc(CNC(=O)c2cn(Cc3ccccc3OC)c(=O)s2)cc1	.	.	-5	.	.	.	.
O=C(c1ccncc1)N1CCN(S(=O)(=O)c2cccc(C(F)(F)F)c2)CC1	-4	-1	-8	2	-1	.	.
Cc1ccc2c(c1)c1c(n2CC(O)Cn2nc(C)c(Br)c2C)C(=O)CCC1 (stereo not given)	0	7	4	2	3	-6	.
CCCN(c1ccccc1F)S(=O)(=O)c1cc(-c2cc(C)no2)ccc1OC	1	4	89*	4	3	4	-4
CCOC(=O)c1ccc(NC(=O)c2nc[nH]c2C(=O)NCCCCNC(=O)c2[nH]cnc2C(=O)Nc2ccc(C(=O)OCC)cc2)cc1	-1	-6	6	0	-1	.	.
c1cc2c(cc1C1CCCCC1)c1c3n2CCCNC3CCC1 (stereo not given)	7	5	77*	13	4	25	7
SMILES	PP1 inh	IDE inh	Exocytosis inh	IDE act	PP5 inh	SKKanGAS inh	Exocytosis CP01
Cc1cccc(-c2noc(CNC(=O)c3ccc4c(c3)OCO4)n2)c1	-2	7	56*	-2	3	-7	-6
CN(Cc1cnn(C)c1)Cc1nc(-c2ccc(Cl)cc2)no1	-5	1	0	-1	1	-4	.
COc1ccc(CNC(=O)COC(=O)[C@H](Cc2c[nH]c3ccccc23)NC(=O)c2cccs2)cc1	3	-4	58*	3	-2	4	33
CSc1ccccc1NC(=O)CN(C)C(=O)CCc1c[nH]c2ccccc12	-1	-2	62*	0	-1	-2	-15
CCc1nc2ccc(C(=O)Nc3cc(-c4ccccc4)ccc3OC)cn2c1N(CCN(C)C)CC1CC1	.	.	60*	.	.	.	49
CC12CCC3C(=CCc4cc(O)ccc43)C1CC(=NO)C2O (stereo not given)	.	.	6	-2	.	.	.
COc1ccc(/C=C2/SC(=S)N(CC(=O)O)C2=O)cc1OCc1ccc(Cl)cc1	6	-4	-2	3	3	17	.
CN(C)S(=O)(=O)c1cccc(NC(=O)c2ccccc2OCc2ccc(F)cc2)c1	3	2	102*	3	2	3	-10
CC(=O)Nc1ccc(S(=O)(=O)N2CCC(C(=O)O)(c3ccccc3)CC2)cc1	1	-1	-2	4	0	-2	.
CCOC(=O)c1c(C)oc2c1c1c(c3ccccc32)OCN(Cc2cccnc2)C1	.	.	1	-3	.	.	.
Cc1cccc(C(=O)NCCc2ccccc2)c1	0	1	-2	-1	1	0	.
COc1ccc(-n2nnnc2S(=O)(=O)CC(=O)N2CCCCC2)cc1	1	0	60*	5	1	.	8
CCOC(=O)c1c(CSc2cccs2)n(C)c2cc(Br)c(O)c(CN(C)C)c12	3	0	90*	6	1	15	15
O=C(c1ccco1)N1CCCC(c2nc3c(nnn3Cc3c(Cl)cccc3Cl)c(=O)[nH]2)C1 (stereo not given)	-1	6	-7	-4	1	-5	.
Cc1ccc(C(=O)CN2C(=O)NC3(CCc4ccccc43)C2=O)s1 (stereo not given)	6	2	-6	0	-3	.	.
CC(NC(=O)C1CCN(S(=O)(=O)c2ccc(Br)s2)CC1)c1ccccc1 (stereo not given)	0	2	66*	6	3	1	-11
COc1cc(NC(=O)[C@@H]2O[C@H](CO)[C@@H](O)[C@H]2O)cc(OC)c1OC	.	.	-9	.	.	.	.
CCN(CC)CCCNC(=S)N1CCN(c2nc(-c3ccccc3)cs2)CC1	-6	3	83*	-10	-1	0	-3
COc1cccc(CNC(=O)C2CCN(S(=O)(=O)c3ccc(Br)s3)CC2)c1	2	2	63*	7	3	-3	-14
